# Laboratory results reported in PubChem BioAssay AID488789 (Broad Institute, 2010).
# Entries with a potency or affinity are not part of this list. Inconclusive results are not listed. Calls of active or inactive are those of the source.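 The calls were made as follows: active = samples whose fitted half-maximal inhibition concentration is no more than ten times the top valid dose tested; inconclusive = flat response between -70 and -30, or invalid curve fit; inactive = flat within 30 of zero, potency above limit, or signal rising.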
# Target: Trypsin (Sus scrofa) (UniProt P00761)
# Experiment: trypsin protease activity blockade – biochemical, quenched peptide fluorescence, cherry-pick, selectivity assay for Rce1 protease inhibitor project, dose response (AID 488789);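 also: more negative means stronger trypsin inhibition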
# Conditions: porcine trypsin, quenched peptide cleavage fluorescence; series mostly up to 10 µM
# Trypsin (Sus scrofa), sequence (P00761 whole entry, looked up): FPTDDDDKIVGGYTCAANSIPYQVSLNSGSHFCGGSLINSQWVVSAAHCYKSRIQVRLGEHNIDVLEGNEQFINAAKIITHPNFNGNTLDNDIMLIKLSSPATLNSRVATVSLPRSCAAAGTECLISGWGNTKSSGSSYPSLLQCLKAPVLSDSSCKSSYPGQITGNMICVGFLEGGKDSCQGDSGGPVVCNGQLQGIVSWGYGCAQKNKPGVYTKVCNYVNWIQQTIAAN
row,SMILES,outcome
1,Cc1ccc(C2(COC(=O)C(C)C)CO2)c(OC(=O)C(C)C)c1 (stereo not drawn),inactive
2,CCCOc1ccccc1C(=O)NCCCC(=O)O,inactive
3,COc1cccc(-c2nc(C#N)c(N3CCN(C(=O)c4ccco4)CC3)o2)c1,inactive
4,COc1ccccc1NC(=O)Cc1nnc(SCC(=O)Nc2nccs2)n1C,inactive
5,O=[N+]([O-])c1ccc(-c2cnc(SC(c3ccccc3)c3ccccc3)[nH]2)cc1,inactive
6,COCCNc1nc(N)c([N+](=O)[O-])c(N2CCCCCC2)n1,inactive
7,Nc1nc2c(ncn2COC(CO)CO)c(=O)[nH]1,inactive
8,CCC1(c2ccccc2)NC(=O)N(CC(=O)Nc2ccc3c(C)cc(=O)oc3c2)C1=O (stereo not drawn),inactive
9,COc1ccc2cc(C(=O)C3CCCN(C(=O)c4cc(=O)n(C)c(=O)n4C)C3)ccc2c1 (stereo not drawn),inactive
10,O=C(Cn1c2ccccc2c(=O)c2ccccc21)Nc1ccccc1F,inactive
11,Cc1cc(C)cc(Nc2nc(-c3ccc(S(=O)(=O)N4CCCC4)cc3)cs2)c1,inactive
12,c1cnn(Cc2cnc(N3CCOCC3)s2)c1,inactive
13,CN(C(=O)COC(=O)c1cn(-c2ccccc2)nc1-c1ccccc1)C1CCS(=O)(=O)C1 (stereo not drawn),inactive
14,O=C1CCN(Cc2ccccc2)CCN1[C@H](CSc1ccccc1)Cc1ccccc1,inactive
15,COC(C/C=C/[C@H](O)[C@@H](C)OCc1ccccc1)OC,inactive
16,O=C(O)CCC(=O)c1ccc(-c2ccccc2)cc1,inactive
17,CC(=O)Nc1ccc(Cl)cc1C1COC(=O)C1=N (stereo not drawn),inactive
18,COc1ccc2[nH]c(C(=O)NCCCn3ccnc3)cc2c1,inactive
